The source of these data is PubChem BioAssay.

The nature of assay [1]: circadian clock period modulators, cell-based, LOPAC library, luminescence reporter (AID 2774; call rule not given here;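 further: values are relative to mean of DMSO wells on each plate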). The note with it: circadian reporter cells, at 7 µM, actives lie on both sides.
Assay [2] relates to Hepatitis C virus NS3 helicase. The experiment in a line: HCV NS3 helicase inhibitors, primary screen, biochemical, fluorescence polarization, LOPAC1280 library (AID 687035; in the data active means inhibition above about 37%). As to conditions: Purified HCV NS3 helicase, Cy5-dT15 ssDNA binding fluorescence polarization; stronger effect = higher value; concentration not given here. (Polarisation of emitted light reports the rotation of a fluorescent probe.)

Assay [3] in a line: Cy5 fluorescence quenching or enhancement artefacts, artefact control for HCV NS3 helicase inhibitor project, biochemical, LOPAC1280 (AID 687037; call rule not given here). As to conditions: Cy5-DNA-NS3h complex fluorescence interference counterscreen. Background: Counterscreens check selectivity or assay interference.
Assay [4] can be described thus: sensitizers of A549 cells to miR-34 induction, primary screen, imaging, A549 dox-inducible miR-34, nuclei and caspase counts (AID 1347080). As to conditions: A549 miR-34 inducible, Hoechst nuclei count, 48 h.
Assay [5] can be described thus: phospholipid biosynthesis inhibitors in animal cells, primary screen, cell-based, LOPAC library, screen 4 (AID 1347384; call rule not given here). The note with it: phospholipid biosynthesis inhibition screen, at 10 µM.
A short description of assay [6]: viability rescue of complex I mutant cybrids, primary screen, cell-based, galactose medium, ATP luminescence (AID 1645843;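 active means z-score of at least 1.8 in each of two replicates, scored against plate mean and spread of sample wells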;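 further: positive z means more ATP and so rescue of galactose-driven cybrid death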). The note with it: complex I mutant cybrid cells, 72 h, stronger effect = higher value.
Assay [7] in a line: survival rescue of mitochondrial mutant cells in low glucose, primary screen, MELAS cybrids, Rieske KO mouse fibroblasts, CellTiter-Glo (AID 1508586;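 active means mean z-score across replicates of 1.96 or higher in either the MELAS or the Rieske mutant cell line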;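 further: z relative to plate mean and SD of compound and empty wells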). A general note: ATP-based viability assays read luminescence as a measure of living cells.
The mark [8] stands for this setting: stronger effect = lower value, cell number ratio, induced over uninduced.
[9] abbreviates: measured here: relative caspase fold change +Dox/-Dox.
[10] abbreviates: measured here: total cells with miR-34 induction, stronger effect = lower value.
Where [11] appears, read: measured here: total cells without miR-34 induction.
The mark [12] stands for this setting: MELAS cybrid survival, CellTiter-Glo 48 h, stronger effect = higher value.
Where [13] appears, read: Rieske KO mouse fibroblast survival, CellTiter-Glo 72 h.

Molecules are shown by their SMILES. The source made the active and inactive calls.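 How the source made its calls, unless noted: active means compounds whose cell count with miR-34 switched on is under 0.7 times the count with it off; inactive means the rest.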

The inhibition is the change of the read-out against control, counted positive when it falls. For the compound `O=C(O)c1cc(=O)cc(C(=O)O)[nH]1`, the period change in assay [1] is -0.025 h (inactive). Moreover, in assay [2], the inhibition is 0% (inactive). Moreover, in assay [3], the fluorescence ratio (interference) was 1 (inactive). In addition, the fold change in assay [4] (setting [8]) was 0.984 (inactive); in assay [4] (setting [9]), 1.62. Also, the cell count in assay [4] (setting [10]) amounted to 10200; in assay [4] (setting [11]) it was 10300. Moreover, in assay [5], the result was inactive. Moreover, the z-score in assay [6] is 0.285 (inactive).

Turning to `Nc1cc(F)ccc1NC(=O)C=Cc1cnn(CC=Cc2ccccc2)c1`, the fold change in assay [4] (setting [8]) is 0.91 (inactive); in assay [4] (setting [9]), 0.53. The cell count in assay [4] (setting [10]) came out at 6990; in assay [4] (setting [11]), 7680. The z-score in assay [7] (setting [12]) was -0.402 (inactive); in assay [7] (setting [13]), -2.77.

For the compound `C=C[C@@]1(C)CC(OC(=O)CSC2C[C@H]3CC[C@@H](C2)N3C)[C@]2(C)C(C)CC[C@]3(CCC(=O)[C@H]32)C(C)C1O` (some centres not stated), the fold change in assay [4] (setting [8]) was 0.984 (inactive); in assay [4] (setting [9]) it was 1.2. Also, the cell count in assay [4] (setting [10]) is 7780; in assay [4] (setting [11]) it was 7910. Besides, the z-score in assay [7] (setting [12]) was 2.23 (active); in assay [7] (setting [13]) it was 5.36.

For `CNCCc1cnc(CCC(c2ccccc2)c2ccccc2)[nH]1`, the inhibition in assay [2] is -4% (inactive). In addition, the fluorescence ratio (interference) in assay [3] is 1 (inactive). Besides, the values for the fold change in assay [4] (setting [8]) and in assay [4] (setting [9]) were 1.13 (inactive) and 0.656, respectively. The cell count in assay [4] (setting [10]) stood at 5430; in assay [4] (setting [11]) it was 4810. For the same compound, in assay [5], the result was inactive. For the same compound, the z-score in assay [6] is -0.725 (inactive).

For the compound `CC1CC=CC=CC=CC=CC(O[C@@H]2OC(C)C(O)C(N)C2O)C[C@@H]2O[C@](O)(CC(O)C[C@H]3OC3C=CC(=O)O1)CC(O)C2C(=O)O` (some centres not stated), the fold change was 0.876 (inactive) in assay [4] (setting [8]) and 1.14 in assay [4] (setting [9]). Further, the cell count in assay [4] (setting [10]) came out at 7260; in assay [4] (setting [11]) it was 8280. Moreover, the figures for the z-score in assay [7] (setting [12]) and in assay [7] (setting [13]) were -0.47 (inactive) and -0.427, respectively.

On to `C=CC[N+]1(C2C[C@H]3[C@@H]4CC[C@H]5CC(O)C(N6CCOCC6)C[C@]5(C)[C@@H]4CC[C@]3(C)C2OC(C)=O)CCCC1` (some centres not stated), for which the fold change is 0.951 (inactive) in assay [4] (setting [8]) and 0.974 in assay [4] (setting [9]). The cell count in assay [4] (setting [10]) was 8100; in assay [4] (setting [11]) it was 8520. In addition, the z-score in assay [7] (setting [12]) was -0.403 (inactive); in assay [7] (setting [13]), 0.424.

In the case of `COC1C=CC=C(C)C(=O)NC2=CC(=O)C(NCCN(C)C)=C(CC(C)CC(OC)C(O)C(C)C=C(C)C1OC(N)=O)C2=O` (configuration not stated), the fold change in assay [4] (setting [8]) is 1.03 (inactive); in assay [4] (setting [9]), 1.2. The cell count in assay [4] (setting [10]) came out at 1450; in assay [4] (setting [11]) it was 1410. In addition, the z-score in assay [7] (setting [12]) is 2.44 (active); in assay [7] (setting [13]) it was -2.5.

In the case of `COC1C=CO[C@@]2(C)Oc3c(C)c(O)c4c(O)c(c(C=NN5CCN(C)CC5)c(O)c4c3C2=O)NC(=O)C(C)=CC=CC(C)C(O)C(C)C(O)C(C)C(OC(C)=O)C1C` (some centres not stated), the fold change was 0.973 (inactive) in assay [4] (setting [8]) and 0.46 in assay [4] (setting [9]). Further, the cell count in assay [4] (setting [10]) amounted to 7970; in assay [4] (setting [11]) it was 8200. Also, the results for the z-score in assay [7] (setting [12]) and in assay [7] (setting [13]) were -0.298 (inactive) and 0.515, respectively.

`CC1(C)O[C@@H]2C[C@H]3[C@@H]4C[C@@H](F)C5=CC(=O)C=C[C@]5(C)[C@]4(F)C(O)C[C@]3(C)[C@@]2(C(=O)CO)O1` (some centres not stated): the fold change in assay [4] (setting [8]) was 0.861 (inactive); in assay [4] (setting [9]) it was 0.94. In addition, the cell count came to 5980 in assay [4] (setting [10]) and 6950 in assay [4] (setting [11]). The z-score in assay [7] (setting [12]) was -0.367 (inactive); in assay [7] (setting [13]), -0.28.

Take `CCOC(=O)C(CCc1ccccc1)NC1CCCN2CCCC(C(=O)O)N2C1=O` (configuration not stated): the fold change in assay [4] (setting [8]) was 0.927 (inactive); in assay [4] (setting [9]) it was 0.673. For the same compound, the cell count in assay [4] (setting [10]) came out at 7550; in assay [4] (setting [11]), 8150. Also, the z-score is -0.275 (inactive) in assay [7] (setting [12]) and -0.0266 in assay [7] (setting [13]).

Turning to `CCC[C@@H]1OC2C[C@H]3[C@@H]4CCC5=CC(=O)C=C[C@]5(C)[C@@H]4C(O)C[C@]3(C)[C@@]2(C(=O)CO)O1` (some centres not stated), the fold change is 1.01 (inactive) in assay [4] (setting [8]) and 0.72 in assay [4] (setting [9]). Further, the results for the cell count in assay [4] (setting [10]) and in assay [4] (setting [11]) were 3350 and 3330, respectively. For the same compound, the z-score in assay [7] (setting [12]) was -0.541 (inactive); in assay [7] (setting [13]), -0.57.

Turning to `CCC(=O)NCCC1CCc2ccc3c(c21)CCO3` (configuration not stated), the fold change in assay [4] (setting [8]) was 0.931 (inactive); in assay [4] (setting [9]) it was 4.33. Moreover, the results for the cell count in assay [4] (setting [10]) and in assay [4] (setting [11]) were 8720 and 9370, respectively. The z-score in assay [7] (setting [12]) was -0.89 (inactive); in assay [7] (setting [13]) it was 0.046.
